In ChEMBL document CHEMBL1961873, “Compounds: GSK PKIS; Assays: Nanosyn kinase panel” (2012):

Assays:
[1] = target: T1, Inhibitor of nuclear factor kappa-B kinase subunit epsilon (Homo sapiens) (UniProt Q14164); conditions: at 1 µM;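 also: reported values are averaged percent inhibition figures against human IKKε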
T1 sequence (whole entry): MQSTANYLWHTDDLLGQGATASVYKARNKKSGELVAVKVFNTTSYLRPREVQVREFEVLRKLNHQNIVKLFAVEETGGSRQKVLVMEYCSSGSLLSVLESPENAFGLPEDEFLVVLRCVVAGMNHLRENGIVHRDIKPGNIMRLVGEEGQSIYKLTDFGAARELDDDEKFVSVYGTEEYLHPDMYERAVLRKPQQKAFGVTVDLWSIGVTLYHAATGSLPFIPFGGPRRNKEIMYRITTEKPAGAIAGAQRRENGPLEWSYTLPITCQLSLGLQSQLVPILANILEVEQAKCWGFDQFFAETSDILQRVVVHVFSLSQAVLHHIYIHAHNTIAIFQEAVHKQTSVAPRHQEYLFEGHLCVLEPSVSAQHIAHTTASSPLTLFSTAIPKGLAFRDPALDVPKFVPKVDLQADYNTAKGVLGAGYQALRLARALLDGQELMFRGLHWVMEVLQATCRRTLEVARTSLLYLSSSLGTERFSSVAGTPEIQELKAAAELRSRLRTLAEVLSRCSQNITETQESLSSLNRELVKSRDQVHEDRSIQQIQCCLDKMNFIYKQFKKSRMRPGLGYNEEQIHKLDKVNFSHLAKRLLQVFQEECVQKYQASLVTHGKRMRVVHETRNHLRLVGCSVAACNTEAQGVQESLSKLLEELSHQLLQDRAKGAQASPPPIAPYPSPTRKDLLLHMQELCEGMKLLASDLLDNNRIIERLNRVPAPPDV

[2] = target: T2, Serine/threonine-protein kinase Nek1 (Homo sapiens) (UniProt Q96PY6); conditions: at 0.1 µM
T2 sequence (whole entry): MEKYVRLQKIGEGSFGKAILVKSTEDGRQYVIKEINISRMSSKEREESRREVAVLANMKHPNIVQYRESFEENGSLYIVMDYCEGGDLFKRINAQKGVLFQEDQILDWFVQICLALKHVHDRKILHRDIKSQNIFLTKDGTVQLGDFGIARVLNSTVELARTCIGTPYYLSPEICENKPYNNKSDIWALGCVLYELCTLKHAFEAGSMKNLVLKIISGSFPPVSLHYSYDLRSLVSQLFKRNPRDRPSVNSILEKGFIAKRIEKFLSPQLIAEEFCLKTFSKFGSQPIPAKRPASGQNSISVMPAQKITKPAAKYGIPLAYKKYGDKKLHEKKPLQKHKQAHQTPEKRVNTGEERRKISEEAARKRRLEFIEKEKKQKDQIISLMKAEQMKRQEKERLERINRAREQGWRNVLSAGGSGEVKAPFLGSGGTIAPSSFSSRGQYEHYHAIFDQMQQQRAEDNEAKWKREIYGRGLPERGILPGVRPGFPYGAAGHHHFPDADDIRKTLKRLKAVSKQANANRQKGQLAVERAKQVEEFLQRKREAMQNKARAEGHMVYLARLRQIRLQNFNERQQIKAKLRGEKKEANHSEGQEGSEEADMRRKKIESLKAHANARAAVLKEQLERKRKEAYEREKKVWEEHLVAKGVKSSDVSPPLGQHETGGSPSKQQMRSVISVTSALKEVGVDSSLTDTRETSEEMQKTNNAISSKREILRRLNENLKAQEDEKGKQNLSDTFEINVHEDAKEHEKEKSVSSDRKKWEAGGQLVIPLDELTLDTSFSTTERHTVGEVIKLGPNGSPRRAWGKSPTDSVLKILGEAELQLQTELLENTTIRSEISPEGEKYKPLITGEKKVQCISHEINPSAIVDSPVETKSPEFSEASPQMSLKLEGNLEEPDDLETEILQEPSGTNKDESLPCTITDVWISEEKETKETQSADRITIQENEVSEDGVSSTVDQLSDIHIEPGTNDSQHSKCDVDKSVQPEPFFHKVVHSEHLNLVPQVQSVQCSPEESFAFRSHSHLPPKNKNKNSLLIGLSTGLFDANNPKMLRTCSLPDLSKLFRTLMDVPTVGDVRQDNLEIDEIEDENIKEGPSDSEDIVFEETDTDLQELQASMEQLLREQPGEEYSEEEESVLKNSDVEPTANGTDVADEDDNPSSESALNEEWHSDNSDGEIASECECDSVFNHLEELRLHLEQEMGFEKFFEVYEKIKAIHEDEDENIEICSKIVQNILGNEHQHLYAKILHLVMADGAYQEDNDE

[3] = target: T2, Serine/threonine-protein kinase Nek1 (Homo sapiens); conditions: at 1 µM
[4] = target: T3, Serine/threonine-protein kinase Nek2 (Homo sapiens) (UniProt P51955); conditions: at 0.1 µM
T3 sequence (whole entry): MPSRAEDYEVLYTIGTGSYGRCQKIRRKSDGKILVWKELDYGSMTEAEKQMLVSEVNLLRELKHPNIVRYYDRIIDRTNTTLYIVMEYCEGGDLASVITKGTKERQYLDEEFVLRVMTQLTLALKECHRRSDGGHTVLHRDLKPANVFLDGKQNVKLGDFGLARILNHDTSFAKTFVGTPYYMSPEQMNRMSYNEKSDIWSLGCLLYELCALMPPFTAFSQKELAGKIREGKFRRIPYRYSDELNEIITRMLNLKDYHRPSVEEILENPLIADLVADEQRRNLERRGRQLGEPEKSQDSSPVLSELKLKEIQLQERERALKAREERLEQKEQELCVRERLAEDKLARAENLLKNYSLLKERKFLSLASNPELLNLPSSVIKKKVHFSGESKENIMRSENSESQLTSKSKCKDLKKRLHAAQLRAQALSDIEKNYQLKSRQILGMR

[5] = target: T3, Serine/threonine-protein kinase Nek2 (Homo sapiens); conditions: at 1 µM
[6] = target: Serine/threonine-protein kinase Nek6 (Homo sapiens) (UniProt Q9HC98); conditions: at 0.1 µM
[7] = target: Serine/threonine-protein kinase Nek6 (Homo sapiens) (UniProt Q9HC98); conditions: at 1 µM
[8] = target: Serine/threonine-protein kinase Nek7 (Homo sapiens) (UniProt Q8TDX7); conditions: at 0.1 µM
[9] = target: Serine/threonine-protein kinase Nek7 (Homo sapiens) (UniProt Q8TDX7); conditions: at 1 µM
[10] = target: T4, Serine/threonine-protein kinase Nek9 (Homo sapiens) (UniProt Q8TD19); conditions: at 0.1 µM
T4 sequence (whole entry): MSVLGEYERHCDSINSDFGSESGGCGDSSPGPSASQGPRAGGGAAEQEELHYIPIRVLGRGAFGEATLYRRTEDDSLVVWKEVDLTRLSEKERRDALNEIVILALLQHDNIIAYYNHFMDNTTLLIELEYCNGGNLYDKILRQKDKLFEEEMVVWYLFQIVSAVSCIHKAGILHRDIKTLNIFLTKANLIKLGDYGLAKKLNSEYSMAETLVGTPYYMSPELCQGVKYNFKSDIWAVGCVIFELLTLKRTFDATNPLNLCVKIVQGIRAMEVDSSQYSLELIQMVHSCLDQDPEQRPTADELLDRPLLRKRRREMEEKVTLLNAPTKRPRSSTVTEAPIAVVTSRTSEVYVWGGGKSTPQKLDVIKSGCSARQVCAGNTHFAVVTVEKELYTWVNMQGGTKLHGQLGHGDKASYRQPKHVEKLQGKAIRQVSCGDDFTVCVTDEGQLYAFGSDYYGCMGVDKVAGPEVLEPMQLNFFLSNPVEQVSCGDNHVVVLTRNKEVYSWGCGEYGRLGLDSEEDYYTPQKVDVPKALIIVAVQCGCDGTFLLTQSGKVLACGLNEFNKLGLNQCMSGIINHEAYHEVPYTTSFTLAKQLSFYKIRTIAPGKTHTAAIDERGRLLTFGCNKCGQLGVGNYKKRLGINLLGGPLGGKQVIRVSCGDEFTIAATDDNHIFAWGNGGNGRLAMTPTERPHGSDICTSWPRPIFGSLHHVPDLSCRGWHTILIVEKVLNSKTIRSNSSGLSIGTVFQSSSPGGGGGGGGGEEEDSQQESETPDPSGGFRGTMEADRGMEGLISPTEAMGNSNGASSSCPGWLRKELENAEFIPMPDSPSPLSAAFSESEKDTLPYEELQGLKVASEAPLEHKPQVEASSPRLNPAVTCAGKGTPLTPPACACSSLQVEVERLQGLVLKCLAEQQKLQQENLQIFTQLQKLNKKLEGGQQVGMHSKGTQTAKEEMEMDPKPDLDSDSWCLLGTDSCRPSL

[11] = target: T4, Serine/threonine-protein kinase Nek9 (Homo sapiens); conditions: at 1 µM
[12] = target: Serine/threonine-protein kinase PLK1 (Homo sapiens) (UniProt P53350); conditions: at 0.1 µM
[13] = target: Serine/threonine-protein kinase PLK1 (Homo sapiens) (UniProt P53350); conditions: at 1 µM
[14] = target: T5, Dual specificity protein kinase TTK (Homo sapiens) (UniProt P33981); conditions: at 0.1 µM
T5 sequence (whole entry): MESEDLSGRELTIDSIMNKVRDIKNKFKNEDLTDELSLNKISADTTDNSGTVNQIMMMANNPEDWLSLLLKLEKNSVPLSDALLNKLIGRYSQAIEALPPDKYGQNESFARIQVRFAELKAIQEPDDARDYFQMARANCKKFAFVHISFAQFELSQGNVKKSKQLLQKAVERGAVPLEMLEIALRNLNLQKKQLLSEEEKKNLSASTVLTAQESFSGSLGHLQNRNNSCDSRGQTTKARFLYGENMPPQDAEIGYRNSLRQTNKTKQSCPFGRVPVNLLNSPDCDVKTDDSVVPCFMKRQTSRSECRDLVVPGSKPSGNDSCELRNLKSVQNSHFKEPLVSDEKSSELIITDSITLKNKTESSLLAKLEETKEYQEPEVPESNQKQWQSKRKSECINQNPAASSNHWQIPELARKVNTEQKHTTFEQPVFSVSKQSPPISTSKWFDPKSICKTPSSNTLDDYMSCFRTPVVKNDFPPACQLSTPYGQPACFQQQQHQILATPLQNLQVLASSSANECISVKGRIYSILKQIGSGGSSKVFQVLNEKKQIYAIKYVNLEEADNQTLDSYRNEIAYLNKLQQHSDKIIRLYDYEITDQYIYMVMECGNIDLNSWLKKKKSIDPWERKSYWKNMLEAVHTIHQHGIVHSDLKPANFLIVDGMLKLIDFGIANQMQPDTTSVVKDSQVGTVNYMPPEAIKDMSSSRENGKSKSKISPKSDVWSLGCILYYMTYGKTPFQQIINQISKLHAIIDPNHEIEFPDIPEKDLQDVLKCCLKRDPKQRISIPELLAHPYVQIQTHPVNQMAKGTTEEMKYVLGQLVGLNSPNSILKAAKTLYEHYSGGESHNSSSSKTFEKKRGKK

[15] = system: T6, Receptor-type tyrosine-protein kinase FLT3 (Homo sapiens), P36888 [D835Y]; conditions: at 1 µM
T6 sequence (whole entry): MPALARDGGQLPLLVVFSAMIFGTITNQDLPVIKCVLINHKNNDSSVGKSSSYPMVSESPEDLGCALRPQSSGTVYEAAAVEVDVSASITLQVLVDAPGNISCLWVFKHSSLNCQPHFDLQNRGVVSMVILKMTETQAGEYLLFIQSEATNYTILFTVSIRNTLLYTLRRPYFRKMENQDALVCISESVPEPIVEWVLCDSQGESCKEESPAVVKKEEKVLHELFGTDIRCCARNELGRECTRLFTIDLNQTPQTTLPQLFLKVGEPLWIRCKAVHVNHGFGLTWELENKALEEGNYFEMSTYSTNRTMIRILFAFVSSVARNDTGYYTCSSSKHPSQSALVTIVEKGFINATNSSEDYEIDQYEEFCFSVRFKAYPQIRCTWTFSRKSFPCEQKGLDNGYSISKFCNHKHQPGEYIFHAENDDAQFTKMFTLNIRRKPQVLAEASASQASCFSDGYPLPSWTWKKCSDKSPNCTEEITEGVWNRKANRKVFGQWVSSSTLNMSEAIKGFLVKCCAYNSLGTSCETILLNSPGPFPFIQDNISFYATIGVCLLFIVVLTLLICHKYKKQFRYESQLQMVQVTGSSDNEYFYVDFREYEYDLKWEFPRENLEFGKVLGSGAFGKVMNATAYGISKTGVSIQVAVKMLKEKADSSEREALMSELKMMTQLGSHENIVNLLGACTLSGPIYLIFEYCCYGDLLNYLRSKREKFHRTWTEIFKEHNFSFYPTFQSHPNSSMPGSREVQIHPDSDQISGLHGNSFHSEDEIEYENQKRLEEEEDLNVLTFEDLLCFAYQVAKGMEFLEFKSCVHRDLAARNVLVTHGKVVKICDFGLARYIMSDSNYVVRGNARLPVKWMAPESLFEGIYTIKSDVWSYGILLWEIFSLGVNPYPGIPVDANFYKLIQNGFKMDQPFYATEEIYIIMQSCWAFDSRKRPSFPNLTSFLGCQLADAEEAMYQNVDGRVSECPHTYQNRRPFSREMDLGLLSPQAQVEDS

[16] = target: Vascular endothelial growth factor receptor 3 (Homo sapiens) (UniProt P35916); conditions: at 0.1 µM
[17] = target: Vascular endothelial growth factor receptor 3 (Homo sapiens) (UniProt P35916); conditions: at 1 µM
[18] = target: Macrophage colony-stimulating factor 1 receptor (Homo sapiens) (UniProt P07333); conditions: at 0.1 µM
[19] = target: Macrophage colony-stimulating factor 1 receptor (Homo sapiens) (UniProt P07333); conditions: at 1 µM
[20] = target: Tyrosine-protein kinase Fyn (Homo sapiens) (UniProt P06241); conditions: at 0.1 µM
Sequence of Tyrosine-protein kinase Fyn (Homo sapiens) (P06241 2-537 limits assumed): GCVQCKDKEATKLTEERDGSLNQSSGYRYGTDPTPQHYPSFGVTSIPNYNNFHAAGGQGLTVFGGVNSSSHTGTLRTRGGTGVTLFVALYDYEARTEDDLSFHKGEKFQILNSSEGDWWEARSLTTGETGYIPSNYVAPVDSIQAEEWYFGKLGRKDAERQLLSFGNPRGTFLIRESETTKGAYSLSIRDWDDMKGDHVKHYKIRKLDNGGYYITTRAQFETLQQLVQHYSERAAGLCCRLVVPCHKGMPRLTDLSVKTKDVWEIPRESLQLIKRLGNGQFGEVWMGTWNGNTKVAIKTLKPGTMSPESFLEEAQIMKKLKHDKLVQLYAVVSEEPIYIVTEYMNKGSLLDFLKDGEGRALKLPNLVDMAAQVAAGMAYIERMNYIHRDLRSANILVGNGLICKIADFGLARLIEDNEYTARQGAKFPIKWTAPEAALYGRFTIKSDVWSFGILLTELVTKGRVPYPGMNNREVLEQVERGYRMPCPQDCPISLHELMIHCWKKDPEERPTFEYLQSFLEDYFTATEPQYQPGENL

Sequence of Serine/threonine-protein kinase Nek6 (Homo sapiens) (Q9HC98 whole entry): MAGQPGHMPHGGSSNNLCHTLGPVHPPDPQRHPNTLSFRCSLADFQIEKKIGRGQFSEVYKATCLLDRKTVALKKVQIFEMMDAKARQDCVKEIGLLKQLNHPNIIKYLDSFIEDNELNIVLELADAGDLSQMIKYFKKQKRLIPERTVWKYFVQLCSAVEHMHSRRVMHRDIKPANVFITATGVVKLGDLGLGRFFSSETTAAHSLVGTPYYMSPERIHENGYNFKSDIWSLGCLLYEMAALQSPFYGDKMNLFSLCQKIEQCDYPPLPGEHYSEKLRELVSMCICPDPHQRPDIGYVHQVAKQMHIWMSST
Sequence of Macrophage colony-stimulating factor 1 receptor (Homo sapiens) (P07333 whole entry): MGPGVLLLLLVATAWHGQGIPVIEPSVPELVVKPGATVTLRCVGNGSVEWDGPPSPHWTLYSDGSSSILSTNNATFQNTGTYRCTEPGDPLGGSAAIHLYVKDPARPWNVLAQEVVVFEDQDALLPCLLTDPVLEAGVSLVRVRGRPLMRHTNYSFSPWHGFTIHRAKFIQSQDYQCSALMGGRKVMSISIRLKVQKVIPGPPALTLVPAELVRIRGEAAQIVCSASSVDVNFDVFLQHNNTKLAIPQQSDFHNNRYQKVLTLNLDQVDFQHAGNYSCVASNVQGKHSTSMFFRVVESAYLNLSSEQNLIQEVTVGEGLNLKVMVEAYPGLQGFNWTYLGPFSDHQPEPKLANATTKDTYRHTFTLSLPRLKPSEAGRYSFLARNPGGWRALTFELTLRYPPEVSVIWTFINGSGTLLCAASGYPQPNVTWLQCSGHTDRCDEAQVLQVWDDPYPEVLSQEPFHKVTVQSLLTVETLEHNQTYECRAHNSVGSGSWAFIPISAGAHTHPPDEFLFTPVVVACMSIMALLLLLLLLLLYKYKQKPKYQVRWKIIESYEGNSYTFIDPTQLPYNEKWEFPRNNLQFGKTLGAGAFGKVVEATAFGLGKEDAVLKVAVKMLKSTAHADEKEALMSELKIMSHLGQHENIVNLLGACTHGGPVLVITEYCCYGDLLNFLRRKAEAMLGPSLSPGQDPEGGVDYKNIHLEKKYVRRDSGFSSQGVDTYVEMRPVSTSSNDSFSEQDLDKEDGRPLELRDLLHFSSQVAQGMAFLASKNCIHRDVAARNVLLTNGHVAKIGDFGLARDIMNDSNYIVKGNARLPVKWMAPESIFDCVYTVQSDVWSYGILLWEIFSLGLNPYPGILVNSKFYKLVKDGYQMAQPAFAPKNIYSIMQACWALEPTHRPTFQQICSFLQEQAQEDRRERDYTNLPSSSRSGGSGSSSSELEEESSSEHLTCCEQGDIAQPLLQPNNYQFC
Sequence of Serine/threonine-protein kinase PLK1 (Homo sapiens) (P53350 whole entry): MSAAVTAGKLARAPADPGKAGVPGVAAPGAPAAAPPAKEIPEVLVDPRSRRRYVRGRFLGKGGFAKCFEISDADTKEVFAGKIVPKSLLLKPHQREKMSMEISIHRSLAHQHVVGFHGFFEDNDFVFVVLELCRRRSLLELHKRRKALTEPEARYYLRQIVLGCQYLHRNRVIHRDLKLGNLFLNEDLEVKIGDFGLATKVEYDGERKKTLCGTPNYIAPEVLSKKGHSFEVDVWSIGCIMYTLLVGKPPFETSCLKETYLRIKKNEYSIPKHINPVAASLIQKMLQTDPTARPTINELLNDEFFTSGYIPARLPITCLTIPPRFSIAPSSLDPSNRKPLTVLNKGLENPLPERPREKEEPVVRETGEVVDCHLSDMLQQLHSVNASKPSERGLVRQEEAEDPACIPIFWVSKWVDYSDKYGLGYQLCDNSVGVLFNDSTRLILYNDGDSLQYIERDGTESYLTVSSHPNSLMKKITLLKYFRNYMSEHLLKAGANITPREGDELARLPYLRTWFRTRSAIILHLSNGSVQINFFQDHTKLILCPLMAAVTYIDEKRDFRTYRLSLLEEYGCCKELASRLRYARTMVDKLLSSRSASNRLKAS
Sequence of Serine/threonine-protein kinase Nek7 (Homo sapiens) (Q8TDX7 whole entry, looked up): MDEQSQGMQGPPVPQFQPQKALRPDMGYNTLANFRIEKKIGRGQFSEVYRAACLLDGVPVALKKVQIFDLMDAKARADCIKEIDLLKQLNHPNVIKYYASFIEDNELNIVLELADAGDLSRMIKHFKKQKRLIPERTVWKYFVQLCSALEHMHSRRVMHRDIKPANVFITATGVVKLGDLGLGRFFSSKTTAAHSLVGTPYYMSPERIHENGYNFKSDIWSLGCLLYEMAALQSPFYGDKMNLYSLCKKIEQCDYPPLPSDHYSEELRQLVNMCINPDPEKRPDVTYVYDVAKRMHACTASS
Sequence of Vascular endothelial growth factor receptor 3 (Homo sapiens) (P35916 whole entry): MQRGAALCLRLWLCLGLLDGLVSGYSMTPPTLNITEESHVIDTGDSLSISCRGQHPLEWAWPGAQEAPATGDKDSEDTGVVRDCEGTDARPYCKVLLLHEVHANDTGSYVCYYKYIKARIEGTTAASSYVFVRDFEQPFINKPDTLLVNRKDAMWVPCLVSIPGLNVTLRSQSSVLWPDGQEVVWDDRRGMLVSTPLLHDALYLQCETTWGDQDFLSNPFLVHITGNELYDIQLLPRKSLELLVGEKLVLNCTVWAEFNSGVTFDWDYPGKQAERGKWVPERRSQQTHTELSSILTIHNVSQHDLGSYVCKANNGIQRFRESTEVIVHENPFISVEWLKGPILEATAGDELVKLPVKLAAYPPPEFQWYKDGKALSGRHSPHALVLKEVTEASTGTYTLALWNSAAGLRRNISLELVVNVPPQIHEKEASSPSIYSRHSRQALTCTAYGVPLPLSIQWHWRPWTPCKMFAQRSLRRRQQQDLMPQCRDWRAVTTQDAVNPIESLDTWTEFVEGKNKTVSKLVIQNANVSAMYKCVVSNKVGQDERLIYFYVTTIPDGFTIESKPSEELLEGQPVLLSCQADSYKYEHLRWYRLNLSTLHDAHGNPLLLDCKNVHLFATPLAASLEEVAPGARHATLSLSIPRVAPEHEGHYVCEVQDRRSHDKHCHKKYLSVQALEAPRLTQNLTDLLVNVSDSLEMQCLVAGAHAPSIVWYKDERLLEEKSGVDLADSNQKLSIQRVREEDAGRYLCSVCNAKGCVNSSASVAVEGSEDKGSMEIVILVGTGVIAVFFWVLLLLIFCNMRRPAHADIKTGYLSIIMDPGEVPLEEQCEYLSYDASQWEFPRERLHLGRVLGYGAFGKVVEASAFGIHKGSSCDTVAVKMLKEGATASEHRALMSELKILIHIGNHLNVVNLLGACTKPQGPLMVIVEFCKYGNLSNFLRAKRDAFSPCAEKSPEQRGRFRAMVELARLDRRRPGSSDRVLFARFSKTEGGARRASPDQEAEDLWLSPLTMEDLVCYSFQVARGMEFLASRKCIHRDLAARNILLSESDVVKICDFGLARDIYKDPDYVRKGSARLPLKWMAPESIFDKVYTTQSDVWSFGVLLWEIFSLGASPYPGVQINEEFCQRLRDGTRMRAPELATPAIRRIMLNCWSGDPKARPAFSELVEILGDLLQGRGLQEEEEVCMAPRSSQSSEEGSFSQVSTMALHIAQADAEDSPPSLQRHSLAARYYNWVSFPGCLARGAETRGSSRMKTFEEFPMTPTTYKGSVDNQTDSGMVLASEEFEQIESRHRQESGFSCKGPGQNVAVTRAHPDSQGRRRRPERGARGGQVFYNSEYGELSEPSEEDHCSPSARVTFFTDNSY

Cc1cc(-c2ccccn2)cc(C)c1/C=C/c1cncc(-c2nn[nH]n2)c1
inhibition [1]: 5.98%
inhibition [2]: 1.6%
inhibition [3]: 2.75%
inhibition [4]: 5.75%
inhibition [5]: 4.38%
inhibition [6]: 0.78%
inhibition [7]: 3.18%
inhibition [8]: 2.68%
inhibition [9]: 7.82%
inhibition [10]: 5.24%
inhibition [11]: 5.99%
inhibition [12]: 5.02%
inhibition [13]: 5.56%
inhibition [14]: 11.3%
inhibition [15]: 12%
inhibition [16]: 9.28%
inhibition [17]: 14.4%
inhibition [18]: 1.45%
inhibition [19]: 12.3%
inhibition [20]: 4.53%

CN(C)c1cc2c(Nc3ccc4c(cnn4Cc4ccccc4)c3)ncnc2cn1
inhibition [1]: 3.38%
inhibition [2]: 0.59%
inhibition [3]: 2.49%
inhibition [4]: 3.29%
inhibition [5]: 3.45%
inhibition [6]: 0.57%
inhibition [7]: 2.34%
inhibition [8]: 1.52%
inhibition [9]: 1.66%
inhibition [10]: 6.89%
inhibition [11]: 6.27%
inhibition [12]: 3.14%
inhibition [13]: 3.09%
inhibition [14]: 5.61%
inhibition [15]: 1.61%
inhibition [16]: 2.71%
inhibition [17]: 2.4%
inhibition [18]: 1.36%
inhibition [19]: 3.34%
inhibition [20]: 3.84%
